Reference: PubChem BioAssay AID652054 (National Center for Advancing Translational Sciences (NCATS), 2013)
Out of some 360,000 compounds screened, about 9,100 (2.5%) were called active. About 4% were inconclusive and are not listed. Rule as the data show it: active = max response below about -50%; inconclusive = no clear call, values can overlap the other calls; inactive = above that. What follows is part of a selection rich in actives, with near analogues and random picks from the rest.

Target: D(3) dopamine receptor (Homo sapiens) (UniProt P35462)
Experiment: qHTS of D3 Dopamine Receptor Antagonist: qHTS
Settings: D3R cells, DiscoveRx beta-arrestin luminescence, antagonist mode; hits give low values
Method in brief: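 Cells expressing the human receptor were seeded at 1500 cells/well, incubated overnight at 37 degrees C in 5% CO2, then exposed to library compounds with dopamine controls for 90 minutes at 37 degrees C before luminescent detection.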
% is scaled to controls: 0 for no effect and ±100 for the full control effect.

Sequence of D(3) dopamine receptor (Homo sapiens) (P35462 whole entry, looked up): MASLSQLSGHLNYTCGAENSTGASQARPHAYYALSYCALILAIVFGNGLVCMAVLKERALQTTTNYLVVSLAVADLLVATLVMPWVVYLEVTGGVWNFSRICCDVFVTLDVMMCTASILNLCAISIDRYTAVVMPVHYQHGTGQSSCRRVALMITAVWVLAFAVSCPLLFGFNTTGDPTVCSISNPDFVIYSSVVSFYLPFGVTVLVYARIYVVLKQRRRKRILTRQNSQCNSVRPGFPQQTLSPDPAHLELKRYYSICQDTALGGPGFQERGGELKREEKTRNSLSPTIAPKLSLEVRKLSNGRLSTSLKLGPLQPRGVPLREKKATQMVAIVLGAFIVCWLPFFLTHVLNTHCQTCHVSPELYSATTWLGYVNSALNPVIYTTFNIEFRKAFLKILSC

| Structure (SMILES) | max response, negative = inhibition |
| --- | --- |
| COc1ccc(CC(N)c2csc(NC(=O)NC(c3ccccc3)c3ccccc3)n2)cc1 (centres undefined) | -20.6% (inactive) |
| Cc1ccc(CN2CCN(/N=C/c3ccco3)CC2)c(C)c1 | -78.6% (active) |
| O=C(NCC1CCN(Cc2ccccc2Cl)CC1)Nc1cccc(Cl)c1 | -29.8% (inactive) |
| CCNC(=O)C1(C)CCCN(Cc2noc(-c3ccccc3OC)n2)C1 (centres undefined) | 23.6% (inactive) |
| COc1cccc(-c2cnc3c(NC(C)=O)cc(-c4cccc(NC(C)=O)c4)cn23)c1 | 43.1% (inactive) |
| COc1ccc2c(c1OC)C(=O)OC2Nc1nc(-c2ccccc2)cs1 (centres undefined) | -73.2% (active) |
| COc1ccc(S(=O)(=O)NC(=O)C2(C)CCN2C(=O)c2ccccc2CCc2ccccc2)cc1 (centres undefined) | -6.13% (inactive) |
| COc1ccc(-c2[nH][nH]c(=O)c2NC(=O)c2ccc([N+](=O)[O-])cc2)cc1 | -25.3% (inactive) |
| COc1cc(C(=O)NC2CCN(Cc3ccccc3)CC2)cc(Cl)c1OC(C)C | -71.6% (active) |
| CC1(C(=O)Nc2cccc3c2CCCC3)CCN1C(=O)CCc1ccc(Cl)cc1Cl (centres undefined) | 9.05% (inactive) |
| COc1ccc(OCCCCN2CCC(C)CC2)cc1 | -66.8% (active) |
| CC(=O)NC1CC2CCCC(C1)N2CC(=O)Nc1ccccc1 (centres undefined) | -23% (inactive) |
| Cc1ccccc1N1CCN(S(=O)(=O)c2ccc3ccccc3c2)CC1 | -28.5% (inactive) |
| Cc1ccc(Cl)c(OCC(=O)N2CCc3ccccc3C2)c1 | 1.13% (inactive) |
| Cc1cc2oc(=O)cc(CN(C)Cc3ccccc3)c2cc1Cl | 9.91% (inactive) |
| COc1ccc(C(CNC(=O)c2cc3c(s2)CCCC3)N2CCOCC2)cc1 (centres undefined) | -51.3% (active) |
| O=C(NCC1CCC(C(=O)O)CC1)OCc1ccccc1 (centres undefined) | 22% (inactive) |
| COc1ccc(Cl)cc1NC(=O)C(C)N1CCc2ccccc21 (centres undefined) | -7.48% (inactive) |
| CCN(CC)CCCN=Cc1c(O)n(-c2ccc(C)cc2)c(=O)c2ccccc12 | 9.43% (inactive) |
| O=C(CNC(=O)c1ccccc1)Oc1ccc([N+](=O)[O-])cc1 | -54.6% (active) |

| Structure (SMILES) | max response, negative = inhibition |
| --- | --- |
| CCOc1ccc(CCN2C(=S)N([C@@H](CC(C)C)CN3CCC[C@@H]3CN3C(=S)NC[C@@H]3Cc3ccc(O)cc3)C[C@@H]2Cc2ccc(O)cc2)cc1 | 1.51% (inactive) |
| CN(C)CCNC(=O)c1cccc(-c2cnc3c(NC=O)cc(-c4cccc(C(F)(F)F)c4)cn23)c1 | 0% (inactive) |
| O=C1NC[C@@H](CCCCN2CCN(CCc3ccc(O)cc3)C(=O)C2=O)N(CC2CCCCC2)C1=O | 0% (inactive) |
| CN(C)CCNC(=O)Nc1cccc(Cl)c1Cl | -70.3% (active) |
| CC(=O)c1ccc(OCC(O)CN2CCN(S(=O)(=O)c3cccc(Br)c3)CC2)cc1 (centres undefined) | 22% (inactive) |
| CCOC(=O)C(C)n1cnc2c(nnn2-c2cccc(OC)c2)c1=O (centres undefined) | -57.8% (active) |
| CCOC(=O)c1cc(-c2sc(NC(=O)c3ccccc3)nc2C)n(-c2ccc(Br)cc2)n1 | 24% (inactive) |
| CCc1nc2c(OCc3ccc(C(F)(F)F)cc3)cccn2c1N(C)C(=O)CC(C)C | 3.13% (inactive) |
| CCc1nc2c(OCC(N)=O)cccn2c1N(C)C(=O)c1ccc(OC)cc1 | 0% (inactive) |
| COc1ccc(S(=O)(=O)N2CCCCC2c2cc(C(=O)NCc3ccc(F)cc3)no2)cc1 (centres undefined) | 8.77% (inactive) |
| COc1ccc(C(=O)OCC(=O)NCC2CCCCC2)cc1S(=O)(=O)N1CCCc2ccccc21 | 8.09% (inactive) |
| O=C(NCc1cccnc1)c1cc(C2CCCCN2C(=O)CCc2ccccc2)on1 (centres undefined) | -10.2% (inactive) |
| CCCCNC(=O)C[C@@H]1C[C@@]2(C(=O)OCC)CCC=C2N(Cc2cccc3ccccc23)C1=O | 0% (inactive) |
| COc1cc(NC(=O)NCC2CCN(Cc3ccc(C)cc3)CC2)cc(OC)c1OC | -16.2% (inactive) |
| COc1cccc(CC2(CO)CCCN(CC3=Cc4cc(OC)ccc4OC3)C2)c1 (centres undefined) | -6.63% (inactive) |
| NC(=S)NN=Cc1ccc(OC(=O)COc2cc(Cl)c(Cl)cc2Cl)cn1 | 0.559% (inactive) |
| CCc1cc(C(=O)N(CC)CC(=O)Nc2c(F)cccc2F)sc1C | 0% (inactive) |
| CC1CCC2(CC1)NC(=O)N(CC(=O)NCc1ccco1)C2=O (centres undefined) | -7.59% (inactive) |
| CC(=O)c1ccc(OCC(=O)N(C)C2CCS(=O)(=O)C2)cc1 (centres undefined) | -0.617% (inactive) |
| CC1(C(=O)NS(=O)(=O)c2ccc(C#N)cc2)CCN1C(=O)c1ccc(C2CCCCC2)cc1 (centres undefined) | -14.3% (inactive) |

| Structure (SMILES) | max response, negative = inhibition |
| --- | --- |
| CCn1c(O)c(N=NC(=O)c2cccc(S(=O)(=O)N3CCCCC3)c2)c2ccccc21 | 6.1% (inactive) |
| CCCc1ccc(C(O)c2ncc(-c3cccc(OC)c3)[nH]2)cc1 (centres undefined) | 0% (inactive) |
| COc1ccccc1OCCCCCCN1CCN(C)CC1 | 0.923% (inactive) |
| CC(=O)N/C(=C\c1ccccc1)C(=O)OC(C)C(=O)N(C)c1ccccc1 (centres undefined) | -13.3% (inactive) |
| COc1ccc(-c2ccc(CN3C(C(C)C)C(=O)N(Cc4cn(CC5CCCCC5)nn4)CCS3(=O)=O)cc2)cn1 (centres undefined) | 14.3% (inactive) |
| CC1(C(=O)Nc2ccc3c(c2)OCCO3)CSCC(=O)N1CCOc1ccccc1 (centres undefined) | -1.68% (inactive) |
| CNC(=O)C1CN(C(=O)c2cccc(S(=O)(=O)N3CCc4ccccc43)c2)c2ccccc2O1 (centres undefined) | -27.2% (inactive) |
| Cc1noc(C)c1C(=O)N1CCC1(C)C(=O)NS(=O)(=O)c1ccc(C#N)cc1 (centres undefined) | 13.1% (inactive) |
| O=C(CC1NCCNC1=O)Nc1ccc(Oc2ccccc2)cc1 (centres undefined) | 24.3% (inactive) |
| O=C(CSc1nnnn1-c1ccccc1)NCc1ccco1 | -1.61% (inactive) |
| Cn1cccc1/C=C1\SC(=S)N(NC(=O)c2ccc(Cl)cc2)C1=O | -70.7% (active) |
| O=C(c1cc(C(=O)N2CCN(c3ccc(F)cc3)CC2)cc([N+](=O)[O-])c1)N1CCN(c2ccc(F)cc2)CC1 | -2.24% (inactive) |
| CC(C)CNC(=O)COC(=O)/C=C/c1ccccc1[N+](=O)[O-] | -8.96% (inactive) |
| COC(=O)C(C)n1cnc2c(nnn2-c2ccc(F)cc2)c1=O (centres undefined) | 0% (inactive) |
| Cc1ccc(S(=O)(=O)N2CCC(=O)N([C@H](COCc3ccccc3)C(C)C)CC2)cc1 | 8.56% (inactive) |
| CN(Cc1ccccc1)C(=O)CCC1CCN(C(=O)c2ccco2)CC1 | 13.8% (inactive) |
| CCOC(=O)C1CCN(S(=O)(=O)c2cc(F)ccc2OC)CC1 | 2.14% (inactive) |
| CC(=O)c1cc(-c2ccccc2)[nH]c1N1CCCC1 | 0% (inactive) |
| Clc1ccccc1-c1cc(COc2ccc3ccccc3c2)no1 | -0.665% (inactive) |
